Screens as filed in PubChem.
TDP43 rescue = qHTS of TDP-43 Inhibitors; TDP-43 expressing yeast growth rescue, BacTiter-Glo, 24 h; Potency, µM (doses to about 46.1 µM), inactives show at the top dose growth rescue (activation), hits mostly activators; 410,000 tested, 1.8% active; AID 652104, 2013; note: % of control where 0% means no effect; nearly all actives have a fitted effect of over 50% in size
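Cell-based yeast growth screen: TDP-43 expression induced in galactose, inoculum OD600=0.02 after raffinose pregrowth to mid-log. Read-out BacTiter-Glo luminescence at 24 hr, 30 deg C; inhibition of toxicity seen as signal increase.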
aSyn rescue = qHTS of alpha-syn Inhibitors | Potency, µM (titrated, usually from 46.1 µM), inactives show top-dose growth rescue (activation), hits mostly activators | 370,000 tested, 0.14% active | Yeast expressing alpha-synuclein, growth rescue, BacTiter-Glo, 24 h | AID 652106, 2013; note: % of control where 0% means no effect; nearly all actives have a fitted effect of over 65% in size
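Readout is rescue of growth in alpha-synuclein-expressing yeast, so inhibitors of toxicity appear as activators. Growth after 24 hr at 30 deg C in galactose medium is quantified by luminescence.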
Abeta rescue = qHTS for compounds that reverse cellular toxicity of Amyloid beta (A-beta) peptide in yeast: Primary Screen. yeast expressing A-beta42, growth rescue, OD600, 48 h; response scale: 0% DMSO, 100% iron-clioquinol control. Potency, µM (highest dose often 46.1 µM), usual class: activators. 410,000 tested, 0.063% active; note: nearly all actives have a fitted effect of over 55% in size
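Growth rescue measured by 600 nm absorbance after 48 h yeast culture at 30 C with compound. Values normalized between DMSO and an equimolar ferric chloride plus clioquinol control.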
MmCpn inh = Inhibitors of TCP-1 ring complex (TRiC) of Methanococcus maripaludis (MmCpn): qHTS; Chaperonin Mm-Cpn (Methanococcus maripaludis); purified Mm-Cpn ATPase, ADP Transcreener TR-FRET; Potency, µM (highest dose often 76.9 µM), for inactives: at the highest dose activity, negative = inhibition, most hits filed as inhibitors; 330,000 tested, 0.031% active; note: % is set by controls: 0 for no effect and ±100 for the full control effect; nearly all actives have a fitted effect of over 80% in size
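Compound-treated chaperonin, 25 nM final, turns over 10 uM ATP at 37°C for 30 min following a 10 min preincubation; ADP generated competes with ADP-d2 for Eu-cryptate antibody, lowering FRET.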
ClpP mod = qHTS Assay for Activators of ClpP | purified B. subtilis ClpP, FRET peptide cleavage, 20 min | 340,000 tested, 1.9% active | AID 651965, 2013 | Potency, µM (top dose mostly 57.5 µM), for inactives: top-dose activity change, negative = active; active = well fitted falling curve with a large enough effect; inconclusive = small, poorly fitted or top-dose-only effect; inactive = no such curve, though single readings can be large or run the other way; note: the source files actives as falling curves though it sought activators and does not explain the sign; nearly all actives have a fitted effect of over 65% in size
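ClpP 10 microg/mL final, pH 8 Tris/KCl buffer with BSA, glycerol, Tween-20; compound pinned in; FRET-FV substrate; RT 20 min; Ex320/Em430; ΔFRET vs ADEP 5.8 microM, DMSO, no enzyme.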
FUS yeast rescue = qHTS for Suppressors of FUS Proteinopathy: Primary screen using FUS-linked yeast assay; S. cerevisiae FUS-expressing, growth rescue, OD600, 24 h; Potency, µM (doses to about 76.6 µM), hits mostly activators; 390,000 tested, 0.24% active; AID 1347120, 2019;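 note: plate controls were DMSO vehicle for no effect and reference control for full effect; nearly all actives have a fitted effect of over 55% in size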
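Steps: raffinose overnight preculture; dilution to OD 0.005 in 2% galactose minimal medium; compound addition (concentration series); 24hr at 30C, 99% humidity; absorbance read at 600 nm.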
Numbers without * were called inactive; i = inactive; ? = inconclusive; nt = not tested or not shown; [ ] = another dose, or the depositor's remark. Shown are actives, neighbours in structure and some others; about 3.6% of the full set was active somewhere. Unless noted, calls come from the whole dose curve; as a rule, active = well fitted curve in the direction sought with a large enough effect; inconclusive = small, poorly fitted or top-dose-only effect, or another doubt; inactive = no such curve, though single readings can be large; an effect the other way counts as inactive or inconclusive. Potency is the fitted concentration of half-maximal effect.

SMILES	TDP43 rescue	aSyn rescue	Abeta rescue	MmCpn inh	ClpP mod	FUS yeast rescue
CCC(=O)N1N=C(c2cccs2)CC1c1ccc(OC)cc1 (centres undefined)	?	2%	i	-3%	-28%	i
CCc1ccc(CN(Cc2cn[nH]c2-c2ccc(OC)cc2)C(=O)Nc2ccc(C)c(F)c2)cc1	24%	nt	i	nt	2%	?
CCc1c(C)nc2cc(-c3ccc(OC)cc3)[nH]n2c1=O	6%	-5%	i	1%	32µM*	i
COc1ccc(S(=O)(=O)n2oc(=O)cc2-c2ccccc2)cc1OC	14µM*	?	i	0%	1%	i
Cn1c(=O)n(C)c2cc(CNCc3ccc(F)cc3)ccc21	24%[9.22 µM]	nt	i	nt	-1%	i
CCCOC(=O)c1cccc(Nc2nc(CCC)cc(=O)[nH]2)c1	18µM*	nt	i	nt	-7%	?
Cc1cc(C)c2oc(C(=O)Nc3sc4c(c3C(=O)NCc3ccco3)CCCC4)cc(=O)c2c1	16%	nt	i	nt	2%	i
C[C@@H]1CCN(C2CC2)S(=O)(=O)c2ccc(N3CCC[C@@H]3C)cc2O1	nt	nt	nt	nt	nt	i
N#Cc1nccnc1S(=O)(=O)c1cccs1	13µM*	-5%	i	-2%	-23%	i
COC(=O)c1ccc(CSc2nnc(Nc3ccccc3OC)s2)o1	18µM*	-8%	i	0%	-1%	i
CC(Oc1ccccc1)C(=O)N[C@@H]1C(=O)N2[C@@H]1SC(C)(C)[C@@H]2C(=O)OCc1ccccc1 (some centres undefined)	nt	nt	nt	nt	2%	nt
O=C(CSc1nccc(-c2cccs2)n1)Nc1cccc(Cl)c1	14µM*	3%	i	-11%	nt	i
C=CCn1c(C)cc(C(=O)CSc2nc3ccccc3c(=O)[nH]2)c1C	10µM*	2%	i	3%	0%	i
O=C(Nc1c(C(=O)N2CCN(c3ccccc3)CC2)oc2ccccc12)c1ccco1	18%	nt	i	nt	-17%	?
O=C(CSc1ncccc1C(=O)O)NCc1ccc(F)cc1	-2%	1%	i[9.22 µM]	-1%	1%	i
CC(=O)N1CCc2cc(S(=O)(=O)NC(Cc3ccccc3)C(=O)Nc3cc(C)ccc3C)ccc21 (centres undefined)	25%	nt	i	nt	-2%	i
CC(=O)c1ccc(N2CCN(C(=O)Cn3ncc4c3-c3ccccc3OC4)CC2)cc1	14%	nt	i	nt	-15%	i
COCCNc1ncnc2c1cnn2-c1cc(Cl)ccc1C	27%	nt	i	nt	0%	i
CN(C)/[N+]([O-])=N/Oc1ccc([N+](=O)[O-])cc1C(F)(F)F	nt	-15%	nt	nt	nt	nt
Cc1nn2c(N3CCCC3)cc(C(C)C)nc2c1-c1ccccc1	4%	0%	i	-1%	35µM*	i
Cc1ccc(C(=O)Nc2ccc3c(c2)nc2n3CCSC2)cc1	-27%	3%	i	1%	0%	i
O=C(C[C@H]1C/C=C\C[C@H](Cc2ccc(F)cc2)C(=O)O[C@@H](c2ccccc2)CNC1=O)N[C@H](CO)Cc1ccccc1	10%	1%	i	-2%	0%	28µM*
O=c1oc2ccccc2cc1-c1csc(NN=C2CCCCC2)n1	-10%	3%	i	0%	?	13µM*
COc1cc(/C=C2\SC(=S)N(Nc3ccccc3)C2=O)ccc1O	-36%	-15%	i	-2%	28µM*	i
CCc1nn(C(C)C(=O)N2CCN(c3ccc(OC)cc3)CC2)c(=O)c2cc3occc3n12 (centres undefined)	32µM*	0%	i	-2%	-13%	i
SMILES	TDP43 rescue	aSyn rescue	Abeta rescue	MmCpn inh	ClpP mod	FUS yeast rescue
CC(=O)c1sc(NC(=O)c2ccc(Br)o2)nc1C	11µM*	-2%	i	1%	0%	i
COc1ccccc1NC(=O)c1cc2c(=O)n(C)c3ccccc3c2n1C	-6%	1%	i	-2%	?	i
Cc1[nH]c2ccc(Br)cc2c1CCNC(=O)c1cc2ccccc2oc1=O	?	1%	i	nt	4%	i
O=C(Cn1nc(Cl)nc1Cl)c1ccc2c(c1)OCCO2	11µM*	-5%	i	0%	-15%	?
COc1ccc(C(=O)Nc2scc(-c3ccc(Cl)cc3Cl)c2C(N)=O)cc1	-2%	-7%	i	-4%	28µM*	i
CC12CCC(c3nnc(SCc4ccc(Cl)cc4)nc31)C2(C)C (centres undefined)	9%	2%	i	-1%	20µM*	i
CCc1ccc2oc(-c3ccc(NC(C)=O)cc3)nc2c1	3.5µM*	-31%	i	-1%	-9%	i
COc1cc(N(C)C)c(OC)cc1/C=C1\Cc2ccccc2C1=O	nt	0%	nt	nt	-5%	nt
COCCCNC(=O)CC(NS(=O)(=O)c1ccc(Cl)cc1)c1ccco1 (centres undefined)	17%	2%	i	-1%	2%	i
CC(C)(O)c1cc2ccc(C#Cc3ccsc3)cc2c(=O)o1	25µM*	1%	i	-23%	4%	i
COc1ccc(S(=O)(=O)N2CCOC23CCN(C(=O)c2c(F)cccc2Cl)CC3)cc1	18µM*	3%	?	-1%	-1%	i
CC(=O)N1CCCc2cc(S(=O)(=O)N(C)CC(=O)Nc3ccc(Cl)cc3C)ccc21	11%	nt	i	nt	-3%	i
CCc1cccc(N2C(=O)CS(=O)(=O)C23C(=O)N(Cc2ccccc2)c2ccc(C)cc23)c1 (centres undefined)	10%	-3%	i	nt	0%	i
Cc1cc(N2CCN(c3ccc(F)cc3)CC2)n2cnnc2n1	22%	nt	i	nt	2%	i
COc1ccc(S(=O)(=O)N(C)CC(=O)NCCN2CCOCC2)cc1	-2%	0%	i	0%	nt	i
CCCc1nn2c(C)c(-c3ccccc3)nc2s1	-5%	nt	i	nt	0%	i
Cc1cccc(NC(=O)COc2ccc(-c3nn(C)c(=O)c4ccccc34)cc2)c1	35µM*	4%	i	-1%	?	?
CCC1(C(=O)c2ccc(Cl)cc2)C2c3ccccc3OC(=O)C21C(=O)Nc1ccccc1 (centres undefined)	2%	14µM*	i	0%	-3%	nt
O=C(NCc1ccccn1)c1cc(-c2ccncc2)nc2ccccc12	15%	1%	i	3%	-9%	i
O=C(NC(=S)Nc1ccccc1Br)C1CCCC1	16µM*	-1%	?	3%	0%	i
